This is an account of results in PubChem BioAssay (NCATS).

The structures appear in SMILES notation. Results filed as inconclusive are left out. Calls of active or inactive are those of the source. Calls come from the whole dose curve; as a rule, active = well fitted inhibition curve with a large enough effect; inconclusive = small, poorly fitted or top-dose-only effect; inactive = flat fitted curve, though single readings scatter.
% is set by controls: 0 for no effect and ±100 for the full control effect; potency is the fitted concentration of half-maximal effect.

This assay in a line: P-glycoprotein substrates identified in KB-8-5-11 adenocarcinoma cell line, qHTS therapeutic library screen (AID 1346987). Note: nearly all actives have a fitted effect of over 65% in size. As to conditions: KB-8-5-11 (P-gp overexpressing) viability, CellTiter-Glo, 72 h; series mostly up to 44.5 µM; activity change, negative = cytotoxicity: at the top concentration. The method in brief: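 In this qHTS, P-gp-rich KB-8-5-11 cells received library compounds across a concentration range. Viability was quantified by luminescence after 72 h at 37 degree C.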
(Quantitative high-throughput screening tests each substance at several concentrations.)
Consider `CN(C)[C@@H]1C(=O)C(C(N)=O)=C(O)[C@@]2(O)C(=O)C3=C(O)c4c(O)ccc(Cl)c4[C@@](C)(O)C3C[C@@H]12` (stereo not given in full), for which the “activity change, negative = cytotoxicity” value is -16.5% (inactive).

Consider `COC1CCCC(C)OC(=O)Cc2cc(O)cc(O)c2C(=O)C1` (stereo not given), for which the Potency was 4.04 µM (active).

As to `CN1CCCCC1Cn1cc(C(=O)c2cc([N+](=O)[O-])ccc2I)c2ccccc21` (stereo not given), the “activity change, negative = cytotoxicity” value was -8.65% (inactive).

As to `CC12CCC3C(C1)c1c(cc(O)c(C(=O)c4ccccc4)c1OC3(C)C)O2` (stereo not given), the “activity change, negative = cytotoxicity” value is -27.4% (inactive).

Take `C#C[C@]1(O)CC[C@H]2[C@@H]3CC[C@H]4Cc5nc6nc7ccccc7n6cc5C[C@]4(C)[C@H]3CC[C@@]21C`: the Potency is 20.6 µM (active).

Consider `CC(C)[C@H]1OC(=O)[C@H](Cc2ccccc2)N(C)C(=O)[C@@H](C(C)C)OC(=O)[C@H](Cc2ccccc2)N(C)C(=O)[C@@H](C(C)C)OC(=O)[C@H](Cc2ccccc2)N(C)C1=O`, for which the Potency is 4.85 µM (active).

Consider `CCC1C2CC3C4N(C)c5ccccc5C45CC(C2C5O)N3C1O` (stereo not given), for which the call was inactive.

As for `COc1cc(O)c2c(c1)CCC[C@@H](O)[C@H](O)C(=O)/C=C\C[C@H](C)OC2=O`, the Potency is 14.3 µM (active).

For the compound `C[C@@H]1O[C@@H](OC2CCC3(C=O)C(CCC4C3CCC3(C)C(C5=CC(=O)OC5)C(O)CC43O)C2)[C@H](O)[C@H](O)[C@H]1O[C@@H]1O[C@H](CO)[C@@H](O)[C@H](O)[C@H]1O` (stereo not given in full), the Potency was 6.11 µM (active).

On to `C=C(C)C(=O)O[C@H]1[C@@H]2[C@H](C)C(=O)O[C@@H]2C[C@@H](C)[C@@H]2C=CC(=O)[C@]21C`, for which the Potency was 3.6 µM (active).

Turning to `CCN1C[C@]2(COC)CC[C@H](O)[C@@]34C5C[C@@H]6[C@@H](OC)C[C@@](OC(C)=O)(C5[C@@H]6OC(C)=O)[C@H]([C@H](OC)C23)[C@@H]14` (stereo not given in full), the “activity change, negative = cytotoxicity” value was -21.4% [at 17.3 µM] (inactive).

On to `C[C@]12CC[C@H](O)C[C@@]1(O)CC[C@@H]1[C@@H]2CC[C@]2(C)[C@@H](c3ccc(=O)oc3)CC[C@]12O`, for which the Potency was 0.0184 µM (active).

For `CN1C(=O)N(c2ccc(C#N)c(C(F)(F)F)c2)C(=O)[C@@]1(CO)c1ccccc1`, the “activity change, negative = cytotoxicity” value was -24.3% (inactive).

Consider `CC(=O)O[C@H]1C[C@]2(O)[C@@H]3CC[C@@H]4C[C@@H](O)CC[C@]4(C)[C@H]3CC[C@]2(C)[C@H]1c1ccc(=O)oc1`, for which the Potency was 0.0517 µM (active).

On to `CCCCCn1cc(C(=O)Oc2cccc3cccnc23)c2ccccc21`, for which the “activity change, negative = cytotoxicity” value is -18.6% (inactive).

`COC1CC(O[C@H]2CC[C@@]3(C)C(CCC4C3CC[C@]3(C)C(C5=CC(=O)OC5)CCC43O)C2)OC(C)C1OC1OC(COC2OC(CO)C(O)C(O)C2O)C(O)C(O)C1O` (stereo not given in full): the Potency is 1.74 µM (active).

For `C=C(C)[C@@]12O[C@@H]1[C@@]1(C)C(=CC2=O)CC[C@@H](OC(C)=O)[C@@H]1C`, the Potency was 5.17 µM (active).

`CN1Cc2c(ccc3c2OCO3)[C@@H]2[C@H]1c1cc3c(cc1C[C@@H]2O)OCO3`: the Potency was 1.61 µM (active).

For `CC1=CC2OC3CC(O)[C@](C)([C@@]2(C)C(O)C1=O)[C@]31CO1` (stereo not given in full), the Potency was 5.17 µM (active).

As to `CC[C@H](O)[C@@H](C)[C@H]1O[C@@H]1C[C@H](C)/C=C/C=C(\C)[C@H]1OC(=O)C[C@H](O)CC[C@@](C)(O)[C@@H](OC(C)=O)/C=C/[C@@H]1C`, the Potency was 0.0092 µM (active).

Regarding `COC(=O)C12C(=O)C(C)(O)C(=O)C1(C)C(C)=CC1C34CCC(OC3=O)C(C)(C)C4CCC12C` (stereo not given), the “activity change, negative = cytotoxicity” value is -18.1% [at 17.3 µM] (inactive).

With `CCOc1ccc(Oc2ccc(OCc3cc(F)ccc3F)cc2)c(N)c1`, the “activity change, negative = cytotoxicity” value was 6.04% (inactive).

`Cc1ccc2c(c1)[C@H]1CN(C)CC[C@H]1N2C(=O)CSc1nnnn1-c1ccc(Cl)cc1`: the “activity change, negative = cytotoxicity” value was -9.43% (inactive).

Regarding `C=C1C2(C)CC3C(C)(O)C4=CC(=O)OC(C)(C)C4=CCC3(C)C13C(=O)OC(C)C3(O)C2=O` (stereo not given), the “activity change, negative = cytotoxicity” value was 4.66% [at 17.3 µM] (inactive).

Regarding `Fc1cc(F)c2c(c1)C1C=CCC1C(c1cccnc1)N2` (stereo not given), the Potency was 4.61 µM (active).

In the case of `CCCN(CCC)[C@@H]1CCc2ccc3[nH]c(C#N)cc3c2C1`, the “activity change, negative = cytotoxicity” value is 0.945% (inactive).

For `C[C@]12CC[C@H](O)C[C@@H]1CC[C@@H]1[C@@H]2CC[C@]2(C)[C@@H](C3=CC(=O)OC3)CC[C@]12O`, the Potency is 11.4 µM (active).

With `c1ccc([C@@H]2C[C@H]2NC2CCNCC2)cc1`, the “activity change, negative = cytotoxicity” value was -9.87% (inactive).

In the case of `CC(=O)OC[C@]12[C@H](OC(C)=O)C(=O)[C@@H]3[C@@H](O)[C@@]14O[C@@]3(C)COC(=O)c1cccnc1[C@@H](C)[C@H](C)C(=O)O[C@@H]([C@H](OC(C)=O)[C@@H]2OC(C)=O)[C@]4(C)O`, the “activity change, negative = cytotoxicity” value is -20.5% [at 17.3 µM] (inactive).

Turning to `Cc1c(N[C@@H](c2nnc(-c3ccc(C#N)cc3)o2)[C@H](C)O)ccc(C#N)c1Cl`, the “activity change, negative = cytotoxicity” value is -19.1% (inactive).
